Data published in PubChem BioAssay.
Calls of active or inactive are those of the source. Unless noted, no rule for the calls is given here.

Columns and labels:
[1] = anti-His antibody binders, primary screen, artefact control for SMM control protein annotation, biochemical, small-molecule microarray, 635 nm fluorescence (AID 1128); conditions: anti-His Alexa647 antibody binding, higher = more signal;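 also: score merges feature fluorescence with signal-to-noise for each printed compound spot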
[2] = tested on: Human papillomavirus type 1a E7 protein (residues 1-88); assay: HPV1a E7 small-molecule binders, primary screen, biochemical, small-molecule microarray, residues 1-88, 635 nm (AID 1129); conditions: small-molecule microarray binding, fluorescence 635 nm; higher = more signal
[3] = target: Focal adhesion kinase 1 (Homo sapiens) (UniProt Q05397); assay: small-molecule microarray binders of FAK, primary screen, biochemical, 635/667 nm fluorescence, BSA, DTT (AID 1130); conditions: PTK2 binding, 635 nm fluorescence, higher = more signal;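 also: composite of spot emission at 667 nm and signal to noise over triplicate slides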
[4] = tested on: Fibrinogen (Alexa647-labelled); assay: fibrinogen binders on compound microarrays, profiling panel, artefact control for SMM control-protein annotation, biochemical, small-molecule microarray, 635/667 nm fluorescence (AID 1131); conditions: fibrinogen-A647 binding fluorescence, higher = more signal;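 also: z-score merges 667 nm fluorescence with per-spot signal-to-noise over triplicate slides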
[5] = target: Follistatin (Homo sapiens) (UniProt P19883); assay: follistatin binders on small-molecule microarrays, primary screen, biochemical, small-molecule microarray, 635/667 nm fluorescence (AID 1132); conditions: FST binding, 635 nm fluorescence, higher = more signal
[6] = target: Fibroblast growth factor 2 (Homo sapiens) (UniProt P09038); assay: FGF2 binders on small-molecule microarrays, primary screen, biochemical, small-molecule microarray, 635/667 nm fluorescence (AID 1133); conditions: small-molecule microarray binding, FGF2, fluorescence 635/667; higher = more signal
[7] = mitochondrial membrane potential change in A549 cells, profiling panel, cell-based, JC-1 fluorescence, basal, 24 h, 100 nL (AID 1138); conditions: higher = more signal;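 also: A549 lung adenocarcinoma cells under basal conditions with no added stimulus; test concentration not given here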
Lefty1 = Lefty1 binders on small-molecule microarrays, primary screen, biochemical, small-molecule microarray, 635/667 nm fluorescence (AID 1139); conditions: small-molecule microarray binding, fluorescence 635/667; higher = more signal
[8] = tested on: wheat germ agglutinin (Triticum aestivum), Alexa647-labelled; assay: wheat germ agglutinin binders on compound microarrays, profiling panel, artefact control for SMM control-protein annotation, biochemical, small-molecule microarray, 635/667 nm fluorescence (AID 1140); conditions: WGA-A647 binding, 635 nm fluorescence, higher = more signal;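 also: score merges 667 nm feature emission with signal to noise over triplicate slides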
[9] = target: Luciferin 4-monooxygenase (Photinus pyralis) (UniProt P08659); assay: firefly luciferase enzyme inhibitors, primary screen, biochemical, luminescence, purified enzyme, 2006 set (AID 1141); conditions: SteadyGlo luminescence, 30 min, higher = more signal, called active from +8 up or from −8 down;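 also: cell-free assay with purified firefly luciferase at 100 ng per well in PBS; test concentration not given here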
[10] = tested on: Wnt5a (protein binding on small-molecule microarray); assay: Wnt5a binders on small-molecule microarray, primary screen, biophysical, 635/667 nm fluorescence (AID 1142); conditions: 635 nm fluorescence, higher = more signal;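 also: fluorescence read at 667 nm with signal to noise per printed feature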
[11] = cell viability in Huh7 cells, primary screen, cytotoxicity control for HCV replication inhibitor project, CellTiter-Glo luminescence, basal, 48 h (AID 1143); conditions: Huh7 HCV replicon, higher = more signal, called active from +8 up or from −8 down;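 also: Huh7 hepatoma cells carrying a hepatitis C replication reporter with no stimulus; test concentration not given here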
[12] = P. aeruginosa biofilm formation inhibitors, primary screen, PAO1 strain, BacTiter-Glo luminescence, LB-PBS (AID 1144); conditions: 12 h, higher = more signal
[13] = CREB reporter modulators without forskolin, primary screen, cell-based, PC12, CRE-LacZ reporter, unstimulated (AID 1145); conditions: no forskolin, luminescence, 4.5 h, higher = more signal, called active from +8 up or from −8 down
[14] = CREB reporter modulators under forskolin, primary screen, cell-based, PC12, CRE-LacZ reporter, forskolin-stimulated (AID 1146); conditions: luminescence, 4.5 h, higher = more signal, called active from +8 up or from −8 down;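 also: PC12 cells with 6xCRE LacZ reporter stimulated by forskolin 10 µM; beta-galactosidase reporter signal reflecting CREB driven transcription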
[15] = target: Streptavidin (Streptomyces avidinii) (UniProt P22629); assay: streptavidin binders on small-molecule microarray, primary screen, artefact control for SMM compound annotation, biophysical, 635/667 nm fluorescence (AID 1147); conditions: streptavidin binding, higher = more signal;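 also: signal reflects streptavidin binding to arrayed compounds as a control protein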
[16] = small-molecule binders of probe aInhba, primary screen, biochemical, small-molecule microarray, 635/667 nm fluorescence (AID 1148); conditions: higher = more signal;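 also: score merges 667nm spot fluorescence with signal-to-noise for antibody binding to printed compounds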
Torsin-1A (Homo sapiens) [17] = target: Torsin-1A (Homo sapiens) (UniProt O14656); assay: torsin A binders from cell lysate, primary screen, small-molecule microarray, wild-type, 635/667 nm (AID 1149); conditions: COS7 hTOR1A-WT lysate, 635 nm fluorescence, higher = more signal
Torsin-1A (Homo sapiens) [18] = target: Torsin-1A (Homo sapiens) (UniProt O14656); assay: small-molecule binders of mutant TOR1A in lysate, primary screen, cell lysate, small-molecule microarray, COS7 lysate, 635/667 nm fluorescence (AID 1150); conditions: COS7 hTOR1A mutant lysate, 635 nm fluorescence, higher = more signal;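 also: score pools 667 nm emission and signal to noise measuring lysate protein binding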
[19] = tested on: Sonic hedgehog protein (Shh); assay: small-molecule binders of Shh protein, primary screen, biochemical, small-molecule microarray, 635/667 nm fluorescence (AID 1151); conditions: small-molecule microarray binding, 635 nm fluorescence; higher = more signal;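 also: Shh protein binding to compounds spotted on small-molecule microarray slides; score combines spot fluorescence intensity with signal-to-noise across triplicate slides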

Chain of Streptavidin (Streptomyces avidinii) (P22629 whole entry, looked up): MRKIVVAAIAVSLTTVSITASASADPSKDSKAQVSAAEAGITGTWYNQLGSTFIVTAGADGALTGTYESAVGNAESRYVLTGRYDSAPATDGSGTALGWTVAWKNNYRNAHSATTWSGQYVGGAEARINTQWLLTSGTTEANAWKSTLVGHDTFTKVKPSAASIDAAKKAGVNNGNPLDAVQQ
Chain of Fibroblast growth factor 2 (Homo sapiens) (P09038 whole entry, looked up): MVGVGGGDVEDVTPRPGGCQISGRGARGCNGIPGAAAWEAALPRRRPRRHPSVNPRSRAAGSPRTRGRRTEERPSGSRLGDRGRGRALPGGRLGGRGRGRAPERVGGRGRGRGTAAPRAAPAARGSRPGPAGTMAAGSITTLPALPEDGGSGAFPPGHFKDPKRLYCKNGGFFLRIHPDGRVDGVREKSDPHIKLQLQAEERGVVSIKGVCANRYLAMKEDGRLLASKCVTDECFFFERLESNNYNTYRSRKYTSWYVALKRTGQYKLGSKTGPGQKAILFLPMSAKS
Chain of Torsin-1A (Homo sapiens) (O14656 whole entry, looked up): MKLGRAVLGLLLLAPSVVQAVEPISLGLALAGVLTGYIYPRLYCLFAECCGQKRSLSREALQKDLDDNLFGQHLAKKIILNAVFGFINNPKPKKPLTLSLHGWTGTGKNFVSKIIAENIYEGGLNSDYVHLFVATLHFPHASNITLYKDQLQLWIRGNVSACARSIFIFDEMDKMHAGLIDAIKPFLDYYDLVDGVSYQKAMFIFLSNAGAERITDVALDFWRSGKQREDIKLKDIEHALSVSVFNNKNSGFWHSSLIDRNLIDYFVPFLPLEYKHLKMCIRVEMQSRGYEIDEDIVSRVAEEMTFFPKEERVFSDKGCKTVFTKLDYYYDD
Chain of Luciferin 4-monooxygenase (Photinus pyralis) (P08659 whole entry, looked up): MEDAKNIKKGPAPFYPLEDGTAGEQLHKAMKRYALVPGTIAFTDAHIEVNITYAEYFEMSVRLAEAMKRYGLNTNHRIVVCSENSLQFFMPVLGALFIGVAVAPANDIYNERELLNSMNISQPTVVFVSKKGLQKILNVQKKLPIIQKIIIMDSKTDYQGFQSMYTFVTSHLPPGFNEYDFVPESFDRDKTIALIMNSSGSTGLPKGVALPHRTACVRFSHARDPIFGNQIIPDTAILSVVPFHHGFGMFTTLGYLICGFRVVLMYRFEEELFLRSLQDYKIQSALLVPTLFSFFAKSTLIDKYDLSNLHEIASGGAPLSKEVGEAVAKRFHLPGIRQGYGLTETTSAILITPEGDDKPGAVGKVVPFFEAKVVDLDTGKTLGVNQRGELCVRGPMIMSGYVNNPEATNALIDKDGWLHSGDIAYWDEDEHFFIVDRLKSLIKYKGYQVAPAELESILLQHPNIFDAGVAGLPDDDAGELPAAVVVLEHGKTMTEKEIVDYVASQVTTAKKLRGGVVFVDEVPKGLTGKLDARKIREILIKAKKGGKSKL
Chain of Focal adhesion kinase 1 (Homo sapiens) (Q05397 whole entry, looked up): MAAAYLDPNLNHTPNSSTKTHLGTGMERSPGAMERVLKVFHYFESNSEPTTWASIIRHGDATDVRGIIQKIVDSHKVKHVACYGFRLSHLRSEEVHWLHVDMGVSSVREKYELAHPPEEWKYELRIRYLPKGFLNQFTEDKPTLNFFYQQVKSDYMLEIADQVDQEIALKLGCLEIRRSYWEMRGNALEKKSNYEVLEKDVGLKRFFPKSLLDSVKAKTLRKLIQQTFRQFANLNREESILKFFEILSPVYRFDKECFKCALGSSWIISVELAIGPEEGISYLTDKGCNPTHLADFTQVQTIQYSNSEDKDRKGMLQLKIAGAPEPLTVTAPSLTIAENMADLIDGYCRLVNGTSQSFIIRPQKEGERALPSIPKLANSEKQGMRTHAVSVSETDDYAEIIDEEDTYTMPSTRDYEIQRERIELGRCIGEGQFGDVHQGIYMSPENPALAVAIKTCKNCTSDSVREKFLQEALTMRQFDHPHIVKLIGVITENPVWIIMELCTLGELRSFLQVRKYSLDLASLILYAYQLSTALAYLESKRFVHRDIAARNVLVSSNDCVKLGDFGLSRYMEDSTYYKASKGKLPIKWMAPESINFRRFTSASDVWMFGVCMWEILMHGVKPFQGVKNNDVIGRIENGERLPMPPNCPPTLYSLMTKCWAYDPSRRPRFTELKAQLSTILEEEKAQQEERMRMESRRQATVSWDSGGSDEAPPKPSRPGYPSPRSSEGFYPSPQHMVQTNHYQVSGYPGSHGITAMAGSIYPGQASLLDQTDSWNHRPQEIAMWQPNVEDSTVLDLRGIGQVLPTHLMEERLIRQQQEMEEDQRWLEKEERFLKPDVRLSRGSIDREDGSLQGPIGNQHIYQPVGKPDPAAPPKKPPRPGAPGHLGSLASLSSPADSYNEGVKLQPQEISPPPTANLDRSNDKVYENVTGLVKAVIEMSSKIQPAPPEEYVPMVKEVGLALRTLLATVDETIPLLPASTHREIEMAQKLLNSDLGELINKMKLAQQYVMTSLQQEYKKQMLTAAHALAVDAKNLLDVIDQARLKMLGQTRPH
Chain of Follistatin (Homo sapiens) (P19883 whole entry, looked up): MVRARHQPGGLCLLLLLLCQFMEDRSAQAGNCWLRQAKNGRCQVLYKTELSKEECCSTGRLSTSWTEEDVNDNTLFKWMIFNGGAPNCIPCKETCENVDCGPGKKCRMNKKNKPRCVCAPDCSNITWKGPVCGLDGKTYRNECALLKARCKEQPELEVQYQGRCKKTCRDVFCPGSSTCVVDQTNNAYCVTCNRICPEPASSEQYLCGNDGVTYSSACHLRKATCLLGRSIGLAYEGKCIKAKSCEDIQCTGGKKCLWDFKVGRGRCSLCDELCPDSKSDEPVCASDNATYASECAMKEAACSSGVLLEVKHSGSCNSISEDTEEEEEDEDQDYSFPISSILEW

Structure (SMILES)	composite z-score [1]	composite z-score [2]	composite z-score [3]	composite z-score [4]	composite z-score [5]	composite z-score [6]	z-score [7]	composite z-score (Lefty1)	composite z-score [8]	z-score [9]	composite z-score [10]	z-score [11]	z-score [12]	z-score [13]	z-score [14]	composite z-score [15]	composite z-score [16]	composite z-score (Torsin-1A (Homo sapiens) [17])	composite z-score (Torsin-1A (Homo sapiens) [18])	composite z-score [19]
COc1ccc([Si](C)(C)[C@@H]2[C@@H](CC(=O)N(CCO)Cc3ccccc3)O[C@]3(C(=O)N(Cc4cccc(N5CCCCC5=O)c4)c4ccccc43)[C@H]2C)cc1	0.112	0.869	0.518	-0.451	1.15	0.361	-0.171	1.46	0.349	0.151 (inactive)	0.585	-4.76 (inactive)	-0.952 (inactive)	0.716 (inactive)	0.708 (inactive)	-0.402	0.187	0.961	0.706	2.06
CC(CO)N1C(=O)[C@]2(C)C3C(=O)OCCC/C=C\[C@H]3OC23C=CCN(c2ccc(Cl)cc2)C(=O)[C@@H]13 (stereo not given in full)	-0.263	-0.48	1.53	-0.316	-0.568	-0.85	0.444	-0.506	-0.335	-0.53 (inactive)	-0.313	0.612 (inactive)	-1.53 (inactive)	0.187 (inactive)	-0.592 (inactive)	-0.741	-0.316	-0.775	-0.734	0.0223
CCCC=C(CCC)[C@@H](NC(=O)c1cccs1)c1ccc(C(=O)OC)cc1	0.196	0.741	0.205	0.686	0.816	1.13	0.733	-0.223	-0.119	2.23 (inactive)	0.535	-0.268 (inactive)	-0.473 (inactive)	-0.951 (inactive)	0.158 (inactive)	0.373	0.375	0.657	0.183	-0.83
C=CC[C@@H](OC(=O)Nc1ccc(SC)cc1)c1ccc(O)c(F)c1	2.11	0.57	0.274	0.221	1.06	1.11	-1.12	0.394	0.904	-3.58 (inactive)	0.175	-0.77 (inactive)	-1.57 (inactive)	9.49 (active)	3.13 (inactive)	-0.192	-0.0468	0.26	0.163	1.87
COCCOC(=O)N1C(=O)[C@@]2(c3cc(C#CCCO)ccc31)[C@H](c1ccc(OCCO)cc1)N1[C@H](c3ccccc3)[C@H](c3ccccc3)OC(=O)[C@H]1[C@@H]2C(=O)Nc1nc2ccccc2s1	0.872	1.15	0.479	0.817	1.32	0.759	-2.37	1.41	1.13	-2.18 (inactive)	0.508	-0.218 (inactive)	0.56 (inactive)	-0.618 (inactive)	-0.267 (inactive)	1.13	0.358	0.266	0.0474	1.97
COc1ccc(CCNC(=O)[C@@]2(Cc3ccccc3I)c3ccccc3C(=O)N(C3CCCCC3)[C@H]2c2ccc(CO)cc2)cc1	0.362	0.839	0.22	0.434	0.341	-0.199	0.348	0.106	0.177	1.18 (inactive)	-0.372	-6.39 (inactive)	-1.43 (inactive)	-0.0243 (inactive)	-1.06 (inactive)	0.623	0.0198	-0.57	-0.0979	-0.193
COCCOC(=O)N1C(=O)[C@@]2(c3cc(C#CC4(O)CCCCCC4)ccc31)[C@H](C(=O)N1CCc3cc(OC)c(OC)cc3C1)[C@H]1C(=O)O[C@H](c3ccccc3)[C@H](c3ccccc3)N1[C@@H]2c1ccc(OCCO)cc1	0.244	0.867	1.06	0.682	1.29	1.32	-1.11	1.23	0.475	-1.07 (inactive)	0.536	-1.38 (inactive)	-0.555 (inactive)	-0.465 (inactive)	0.581 (inactive)	1.04	-0.0736	0.71	0.362	1.58
CCCCC(=C=CC[C@H](O)c1ccc(OCCO)cc1)CCO	-0.582	0.0547	0.0832	-1.64	-0.232	-0.674	0.25	0.282	0.717	-0.98 (inactive)	-0.0188	-1.08 (inactive)	0.489 (inactive)	2.57 (inactive)	0.0098 (inactive)	-0.209	-0.0451	0.678	1.58	0.011
CCOC(=O)C[C@H]1[C@H](OC(=O)Cc2ccc3c(c2)OCO3)[C@@H](NC(=O)c2ccc3ccccc3n2)c2cc(OCCCO)ccc2N1C(=O)c1ccc2ccccc2n1	0.267	0.496	0.629	0.913	0.497	0.13	3.18	0.37	0.754	-1.83 (inactive)	0.593	-1.23 (inactive)	-1.4 (inactive)	6.51 (inactive)	-1.03 (inactive)	0.363	-0.128	0.451	0.339	0.301
CC(C)C(CO)N1C(=O)[C@@H]2C3C(=O)OCCC/C=C\[C@H]3OC23C=CCN(c2ccc4ccccc4c2)C(=O)[C@@H]13 (stereo not given in full)	-0.236	-0.696	0.374	-1.62	-0.0619	-1.02	0.723	0.0124	0.562	-0.526 (inactive)	-0.4	-0.567 (inactive)	1.09 (inactive)	-0.761 (inactive)	-0.137 (inactive)	-0.537	-0.0695	-1.83	-0.801	0.41
